# Bioassay records: PubChem BioAssay, National Center for Advancing Translational Sciences (NCATS)
# An excerpt weighted towards active compounds, which were near 2.9% of everything screened.
# a7 integrin act = activates integrin-mediated alleviation for muscular dystrophy | alpha7betagal myoblasts, beta-gal FDG fluorescence, 48 h | Potency, µM (doses to about 38.3 µM), without a hit: at the highest dose activation, actives largely listed as activators | 350,000 compounds, 0.064% hits;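 note: potency is the fitted concentration of half-maximal effect; 100% = response of the positive control SU9516; nearly all actives have a fitted effect of over 60% in size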
#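 Alpha7betagal+/- myoblasts (passage 13) were plated 16-24 hr, then exposed to compounds (1:260 dilution of DMSO stock) for 48 hours at 37C. After MPER lysis, β-galactosidase reporter activity was read as FDG fluorescence (ex 480/em 540) after 30 minutes.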
# DRD3 agonist = agonists of human D3 dopamine receptor. P35462. D3R DiscoveRx beta-arrestin cells, luminescence, 90 min. max activation, %. 410,000 compounds, 0.58% hits. AID 652048; in the data active = max activation above about 30%; note: 0% is about no effect
#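 Cells at 1500/well, incubated overnight, then treated with pinned compounds (dopamine as control) for 90 min at 37 degrees C. DiscoveRx reagent added for 30 - 60 minutes at room temperature; luminescence read.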
# B2AR arrestin = agonists driving beta-arrestin recruitment to human beta2-adrenergic receptor. 330,000 compounds, 0.02% hits. AID 492947. beta-arrestin recruitment to beta2AR, cell-based reporter. Potency, µM (doses to about 46.1 µM), for the others: top-dose activation, hits mostly activators;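 note: potency is the fitted concentration of half-maximal effect; 0% = DMSO controls and full agonism = EC100 isoproterenol or metaproterenol; nearly all actives have a fitted effect of over 65% in size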
# Target sequence (P07550 whole entry, looked up): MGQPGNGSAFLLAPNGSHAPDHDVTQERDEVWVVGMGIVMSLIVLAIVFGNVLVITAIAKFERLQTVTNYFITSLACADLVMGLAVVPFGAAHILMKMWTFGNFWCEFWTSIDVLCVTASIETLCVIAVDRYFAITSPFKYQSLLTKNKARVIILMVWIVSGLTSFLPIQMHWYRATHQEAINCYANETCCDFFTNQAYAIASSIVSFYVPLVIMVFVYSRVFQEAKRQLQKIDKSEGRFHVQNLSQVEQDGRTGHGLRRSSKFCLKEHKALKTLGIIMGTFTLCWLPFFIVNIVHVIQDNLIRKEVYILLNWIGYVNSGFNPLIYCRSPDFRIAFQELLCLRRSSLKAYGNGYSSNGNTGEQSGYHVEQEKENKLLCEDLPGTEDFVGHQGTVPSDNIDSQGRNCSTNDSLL
# DRD3 antagonist = blocks the human D3 dopamine receptor; max response, negative = inhibition, %; P35462; D3R cells, DiscoveRx beta-arrestin luminescence, antagonist mode; active compounds read low; AID 652054; 360,000 compounds, 2.5% hits; in the data active = max response below about -50%; inconclusive = no clear call, values can overlap the other calls; note: % is set by controls: 0 for no effect and ±100 for the full control effect
#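 Cells plated overnight at 1500 cells/well, then exposed to library compounds with dopamine controls for 90 minutes at 37 degrees C. DiscoveRx reagent added for 30–60 minutes at room temperature; luminescence read, quantitative HTS format.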
# IDH1 R132H inh = human IDH1 R132H inhibition. O75874. IDH1-R132H enzyme, NADPH consumption, diaphorase/resazurin fluorescence. Potency, µM (titrated, usually from 76.6 µM), without a hit: top-dose activity change, negative = inhibition, most hits filed as inhibitors. 390,000 compounds, 0.093% hits; note: potency is the fitted concentration of half-maximal effect; % is set by controls: 0 for no effect and ±100 for the full control effect; nearly all actives have a fitted effect of over 65% in size
#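 IDH1-R132H (0.5 ug/mL dispensed) in pH 7.5 Tris buffer was preincubated 30 min with compound, then given a substrate mix of 0.016 mM NADPH and 2 mM alpha-KG for 80 min at room temperature; remaining NADPH was read by diaphorase/resazurin fluorescence.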
# * hit, by the source's call; ? = inconclusive; · = no result given; [ ] = dose if it differs, or a comment. Unless noted, calls come from the whole dose curve; as a rule, active = well fitted curve in the direction sought with a large enough effect; inconclusive = small, poorly fitted or top-dose-only effect, or another doubt; inactive = no such curve, though single readings can be large; an effect the other way counts as inactive or inconclusive.
SMILES,a7 integrin act,DRD3 agonist,B2AR arrestin,DRD3 antagonist,IDH1 R132H inh
Cc1ccc(Cn2ccnc2SCC(=O)Nc2ccccc2C(F)(F)F)cc1,·,-6,·,·,8%
COc1cc(-c2nc(C(=O)NC3CCN(Cc4ccccc4)CC3)cc3c2[nH]c2ccccc23)cc(OC)c1OC,-47%,-63,-1%,-117*,-10%
CCc1ccc2[nH]c(=O)c(CN(Cc3ccc4c(c3)OCO4)Cc3nnnn3C3CCCC3)cc2c1,-61%,35*,0%,15,3%
FC(F)(F)c1cccc(N2CCN(CC3CC4C=CC3C4)CC2)c1 (configuration not stated),-6%,-23,0%,-72*,6%
O=C1c2cccc3c([N+](=O)[O-])ccc(c23)C(=O)N1c1ccccn1,-3%,-10,?,-100*,5%
C[C@@H]1O[C@@H](OC[C@H]2O[C@@H](Oc3c(-c4ccc(OCCO)c(OCCO)c4)oc4cc(OCCO)cc(O)c4c3=O)[C@H](O)[C@@H](O)[C@@H]2O)[C@H](O)[C@H](O)[C@H]1O,·,3,·,·,·
CCOC(=O)c1c(C)[nH]c(CCC(=O)Nc2ccc(Cl)cc2C)c1C,·,4,·,·,-4%
CC(C)CCN1CCC(CN2C(=O)C(=O)NC[C@@H]2CC(C)C)CC1,·,-5,·,?,·
Cc1cc(Cl)ccc1C(O)c1ncc(-c2cccc3ccccc23)[nH]1 (configuration not stated),·,2,·,0,·
Nc1c(CC(=O)O)cccc1C(=O)c1ccc(Br)cc1,·,3,·,·,·
O=C1C(Cc2ccccc2)Nc2ncnc(N3CCN(c4ccccc4)CC3)c2N1Cc1ccc(Br)cc1 (configuration not stated),-34%,-55,0%,-151*,-12%
Cc1ccccc1-c1cnc(C(O)c2c(C)cccc2C)[nH]1 (configuration not stated),·,-15,·,-52*,·
Cn1cccc1-c1nc2ccccc2n1Cc1ccccc1,-11%,-1,0%,-54*,1%
CCOc1ccc(-c2cc(C(=O)N/N=C(\C)c3cccnc3)c3ccccc3n2)c(OCC)c1,34%,-2,0%,11,-2%
C#CCNC(=O)C1=C[C@@H](c2ccc(C(F)(F)F)cc2)C[C@@H](OCCCCO)O1,8%,-2,0%,-52*,-3%[38.3 µM]
CNC(=O)C[C@@H](N)C(=O)N[C@@H](C(=O)N[C@@H]1C(=O)N2[C@@H]1SC(C)(C)[C@@H]2C(=O)O)c1ccc(O)cc1,·,-12,·,·,·
OC1(c2cccc(F)c2)CCN(Cc2ccncc2)CC1,7%,-7,0%,-78*,5%
CN(C)CCCN(C(=O)CCc1ccccc1)c1nc2c(F)cccc2s1,-41%,-21,-2%,0,4%
CCOC(=O)c1ccc(NC(=O)CN(c2ccc(C)cc2)S(=O)(=O)c2c(C)noc2C)cc1,·,5,·,·,8%
CN1CCN(C(=O)C2CCCCC2)CC1,·,-7,·,·,·
O=[N+]([O-])O[C@@H]1CO[C@H]2[C@@H]1OC[C@@H]2O,·,4,·,·,·
CSc1ccc(OC2CCN(Cc3ccccc3)CC2)cc1,-26%,-8,0%,-51*,7%
CCCCCCc1cc2cc(-c3nnc(-c4ccccc4OC)o3)c(=O)oc2cc1O,-192%,37*,0%,72,-5%
Cc1cc(C)c(C(O)c2ncc(-c3ccccc3C)[nH]2)c(C)c1 (configuration not stated),·,-9,·,-56*,·
COc1ccccc1C(CNC(=O)C(C)(C)Oc1ccc(Cl)cc1)N1CCCC1 (configuration not stated),-32%,-15,-1%,-12,5%
SMILES,a7 integrin act,DRD3 agonist,B2AR arrestin,DRD3 antagonist,IDH1 R132H inh
COC(=O)c1ccc(CN2CCCC(CO)(Cc3ccccc3F)C2)cc1 (configuration not stated),17%,-19,0%,-88*,8%
COC(=O)CC1Oc2ccc(Cl)cc2-n2cc(-c3ccc(F)cc3)nc21 (configuration not stated),·,50*,·,·,-9%
O=C(O)c1ccc(NC(=O)c2cn(-c3ccccc3)nc2-c2cccc(Cl)c2)cc1,-9%,36*,0%,36,-4%
Cc1c(C(=O)N2CCOCC2)sc(NC(=O)c2ccccc2F)c1C#N,-22%,1,0%,4,29%
CCOc1ccc(C(=O)CCN2CCCCC2)cc1,-6%,-8,-1%,0,0%
Cc1cc(NC(=O)c2cccc(S(=O)(=O)N3CCCCCC3)c2)n(-c2ccccn2)n1,-10%,-7,0%,-55*,0%
COc1ccc(C(CCN2CCN(c3ccccc3)CC2)c2c(OC)cc(OC)c3c(-c4ccccc4)cc(=O)oc23)cc1 (configuration not stated),-6%,-1,0%,-53*,-10%
O=C(CSc1ncnc2c1oc1ccccc12)OCc1ccccc1,12%,30*,0%,11,7%
Cc1ccccc1C(=O)NNC1=NCCC1,21%,0,0%,-12,10%
COC(=O)c1cc(=O)nc2scc(C)n12,-15%,-5,-1%,-17,12%
Cc1ccc(C)n1CCN1CCN(C(=O)c2ccco2)CC1,4%,5,-1%,-11,8%
O=C1c2ccccc2S(=O)(=O)c2cc(N3CCN(C(=O)c4ccccc4)CC3)ccc21,-21%,64*,·,102,-5%
COc1ccc(C2CC(=O)c3cnc(Nc4cc(C)cc(C)c4)nc3C2)cc1 (configuration not stated),-25%,49*,0%,-10,1%
COc1ccc(CONS(=O)(=O)c2ccc(NC(C)=O)cc2)cc1Cl,-4%,10,0%,-106*,5%
CCO[C@H]1OC(C(=O)N2CCCCCCC2)=C[C@@H](c2ccccc2)[C@@H]1CCCO,4%,7,0%,6,0%[38.3 µM]
CC(C)(C)c1ccc(/C=N/Nc2nncn2N)cc1,-32%,-5,0%,?,10%
O=C1CN(C(=O)COC(=O)c2ccc(Cl)cc2)c2ccccc2N1,-11%,6,0%,6,-5%
O=C(COC(=O)Cc1n[nH]c(=O)c2ccccc12)NNC(=O)c1ccc(Br)cc1,9%,1,0%,?,17%
O=C(/C=C/c1cccnc1)/C=C/c1cccnc1,-76%,-17,-1%,-102*,0%
O=c1c2c(-c3ccc(Cl)cc3)csc2ncn1/N=C/c1cccc([N+](=O)[O-])c1O,10%,-23,0%,-61*,-1%
O=C(N[C@@H]1CCC(=O)N(CC[C@H](Sc2ccccc2)c2ccccc2)CC1)OCc1ccccc1,-16%,-49,0%,-92*,-6%
CNc1ncnc2c1ncn2[C@H]1CN(Cc2ccccc2)C[C@@H](CO)O1,·,-8,·,-8,·
COc1cc(OC)cc(C(=O)Nc2cc3c(cc2N2CCOCC2)n(C)c(=O)n3C)c1,·,-18,·,·,0%
CCN1CCN(C(=O)c2ccc3c(c2)N(Cc2ccc(C)cc2)CCS3)CC1,-22%,-20,0%,-24,11%
CC1CN(c2nc3ccccc3nc2SCC(=O)Nc2ccc(F)cc2)CC(C)O1 (configuration not stated),-25%,1,-1%,1,-6%
